# Assay results as given in PubChem BioAssay AID686978 (National Center for Advancing Translational Sciences (NCATS), 2013).
# About 64,000 (15%) of roughly 420,000 compounds were called active. Roughly 27% stayed inconclusive and do not appear here. Not all results are given here. Unmarked numbers belong to inactive results. Calls come from the whole dose curve; as a rule, active = well fitted inhibition curve with a large enough effect; inconclusive = small, poorly fitted or top-dose-only effect; inactive = flat fitted curve, though single readings scatter.
# Assay: qHTS for Inhibitors of human tyrosyl-DNA phosphodiesterase 1 (TDP1): qHTS in cells in absence of CPT; note: nearly all actives have a fitted effect of over 55% in size
# Conditions: DT40 Tdp1-/- hTDP1 cells, no CPT, ATP luminescence, 48 h; activity change, negative = growth inhibition: at 46.2 µM (top of the series)
# In short: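 A cellular qHTS used chicken DT40 cells lacking endogenous Tdp1 but carrying stably transfected human TDP1. Compounds were applied without camptothecin, and cell growth kinetics were judged by ATP-dependent luminescence after ≥48 hr.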
# % is set by controls: 0 for no effect and ±100 for the full control effect; potency is the fitted concentration of half-maximal effect.
Structure (SMILES),"activity change, negative = growth inhibition [%]",Potency
CS(=O)(=O)c1ccc(Cl)c(NC(=O)COC(=O)c2ncc(Cl)c(Cl)c2Cl)c1,-3.02,–
Cc1cc(C(=O)OCC(=O)NCc2ccco2)c(C)n1-c1ccccc1,–,2.06 µM (active)
Nc1c(C(=O)O)cnn1-c1ccccc1,-27.1,–
O=C(NC1CCC(O)CC1)c1ccccc1OCc1ccc(F)cc1 (stereo not given),9.54,–
COc1ccc(NC(=O)N(C)C[C@H]2Oc3ccc(NC(=O)C4CC4)cc3C(=O)N([C@H](C)CO)C[C@@H]2C)cc1,6.81,–
Cc1ccc(NC(=O)C(c2ccccc2)N2CCN(C(=O)c3ccco3)CC2)cc1 (stereo not given),12.8,–
CCOc1ccc(NC(=S)N2CCCCCC2)cc1,8.01,–
CC1COc2ccccc2N1C(=O)c1cccnc1Cl (stereo not given),-1.42,–
Cc1ccc(-n2c(SCC(=O)NCc3ccc4c(c3)OCO4)nnc2-c2cccnc2)c(C)c1,-26.4,–
O=C(C1CCN(C2CCN(Cc3cccc4c3OCO4)CC2)CC1)N1CCOCC1,-10.3,–
Fc1ccc(CNCc2ccc(Br)cc2)cc1,-29.2,–
Nc1c(-c2ccc(F)cc2)cnc2ncnn12,-20.8,–
COCCN1C(=O)C(=O)/C(=C(/O)c2ccc(S(=O)(=O)N3CCCCC3)cc2)C1c1ccc(OC)c(OC)c1 (stereo not given),1.45,–
COc1ccc2occ(C(=O)c3ccc(N=C(C)N(C)C)cc3)c2c1,–,23.1 µM (active)
Cc1cc(C)c2c(NC(=O)C3CC3)nn(C)c2n1,13.9,–
O=C(Nc1ccc(NC(=O)c2ccccc2F)cc1)c1ccccc1F,-0.0635,–
COc1ccc(CCNC(=S)N2CCN(S(=O)(=O)c3ccc(Cl)cc3)CC2)cc1,-6.86,–
CC/C(O)=C1\C(=O)CC(C)(C)CC1=NCCc1nc2ccccc2[nH]1,–,20.6 µM (active)
CC(=O)NC1=NN(C(C)=O)C(C)(CCS(=O)(=O)c2ccc(Cl)c(Cl)c2)S1 (stereo not given),-7.08,–
CC(C)CC1(C)NC(=O)N(CC(=O)Nc2ccc3c(c2)OCCO3)C1=O (stereo not given),-5.4,–
S=C(Nc1ccc(Br)cc1)NC1CCN(Cc2ccccc2)CC1,–,23.1 µM (active)
CCCc1ccc(C(=O)[C@@H]2[C@@H](C(C)=O)N3c4ccc(F)cc4C=C[C@@H]3[C@@]23C(=O)Nc2ccccc23)cc1,–,18.4 µM (active)
COc1cccc(NC(=O)CN(C)C(=O)CSCc2nc3scc(-c4cccs4)c3c(=O)[nH]2)c1,1.04,–
CN(C(=O)CSc1nnc(Nc2ccccc2)s1)C1CCS(=O)(=O)C1 (stereo not given),-10.7,–
CCN(CC(=O)Nc1c(F)cccc1F)C(=O)c1cnc(C)cn1,2.58,–
O=C(CCn1nnc2ccccc2c1=O)N[C@@H](Cc1c[nH]c2ccccc12)C(=O)O,2.6,–
O=C(COC(=O)c1ccncc1)Nc1ccc2c(c1)OCO2,16.5,–
CCOC(=O)N1CCN(C(=O)c2ccc(S(=O)(=O)Nc3cccc(C(F)(F)F)c3)cc2)CC1,–,6.51 µM (active)
Cc1nc2nc(SCC(=O)NCc3ccco3)nn2c(C)c1Cc1ccccc1,-22.9,–
COCCCNC(NC(=O)c1ccc(OC)cc1)C(Cl)(Cl)Cl (stereo not given),-25.3,–
